# High-throughput results from PubChem BioAssay.
# HTT cytoprotect: Huntington cell model cytoprotection by ATP luminescence | hit rate 0.14% among 230,000 | AID 1471 | Potency, µM (highest dose often 56.4 µM), for inactives: cytoprotection (ATP increase), most hits filed as activators | PC12 HTT-Q103 induced, cytoprotection, ATP luminescence, 40 h; active = well fitted curve in the direction sought with a large enough effect; inconclusive = small, poorly fitted or top-dose-only effect, or another doubt; inactive = no such curve, though single readings can be large; an effect the other way counts as inactive or inconclusive; also: % of control where 0% means no effect; nearly all actives have a fitted effect of over 45% in size
#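 PC12 cells with ecdysone-inducible HTT exon 1 Q103-GFP, induced with 100 nM tebufenozide and co-treated with library compounds in a dose series (1536-well, 1500 cells/well). Cytoprotection read as ATP content by ATPlite luminescence.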
# LMNA splice mod: LMNA splicing modulation. HeLa LMNA splicing GFP/RFP minigene ratio, 48 h. Potency, µM (titrated, usually from 46.1 µM), inactives show top-dose ratio change, negative = inhibition, actives largely listed as inhibitors. hit rate 0.01% among 200,000; active = well fitted inhibition curve with a large enough effect in the signal ratio, with a control signal flat, not every such curve was filed as active; inconclusive = small, poorly fitted or top-dose-only effect, or effect the other way, or a change in a side signal; the % refers to the signal ratio; also: % is scaled to controls: 0 for no effect and ±100 for the full control effect
#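 S3 HeLa cells stably expressing lamin A-EGFP splicing minigene plus DsRed2, 600 cells/well, 48 h compound exposure at 37C. Laser-scanning cytometry; analysed as GFP (500-530 nm)/RFP (575-640 nm) total intensity ratio; 0.5% DMSO vehicle.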
# HPGD block: HPGD (human) dehydrogenase inhibition. Potency, µM, without a hit: at the highest dose activity change, negative = inhibition, usual class: inhibitors. AID 894. purified HPGD, NADH fluorescence kinetic, PGE2 substrate. P15428. hit rate 4.3% among 150,000; also: % is scaled to controls: 0 for no effect and ±100 for the full control effect
# Target sequence (P15428 whole entry, looked up): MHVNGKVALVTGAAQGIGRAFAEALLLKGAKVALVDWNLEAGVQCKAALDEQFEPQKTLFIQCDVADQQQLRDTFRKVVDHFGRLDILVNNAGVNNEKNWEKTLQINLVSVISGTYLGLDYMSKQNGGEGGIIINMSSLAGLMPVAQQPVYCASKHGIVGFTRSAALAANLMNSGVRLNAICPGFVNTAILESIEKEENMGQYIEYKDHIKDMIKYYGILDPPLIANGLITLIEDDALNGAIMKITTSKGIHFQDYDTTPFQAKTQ
#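 NADH formation kinetics: reaction with 30 uM PGE2 and 1 mM NAD+ (final), 20 nM enzyme, Tris-HCl pH 8 with Tween 20, after 15 min compound preincubation at room temperature. Fluorescence change, last versus first of five reads.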
# ALDH1A1 inh: ALDH1A1 (human) enzyme inhibition; Purified ALDH1A1, NADH fluorescence, propionaldehyde substrate; Potency, µM (highest dose often 75.3 µM), inactives show top-dose activity, negative = inhibition, most hits filed as inhibitors; hit rate 7.3% among 220,000; AID 1030;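 also: plate controls were no enzyme wells and a reference inhibitor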
# HttQ103 aggreg: inhibitors of mutant huntingtin aggregate formation in PC12 cells; Potency, µM (titrated, usually from 46.1 µM), inactives show at the top dose activity change, negative = inhibition, most hits filed as inhibitors; hit rate 1.1% among 220,000; PC12 HttQ103-GFP aggregates, Acumen cytometry, 40 h; AID 1688; active = well fitted curve in the direction sought with a large enough effect; inconclusive = small, poorly fitted or top-dose-only effect, or another doubt; inactive = no such curve, though single readings can be large; an effect the other way counts as inactive or inconclusive; also: % is scaled to controls: 0 for no effect and ±100 for the full control effect; nearly all actives have a fitted effect of over 60% in size
#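 Inducible Q103 Huntingtin exon 1–GFP PC12 line, 1500 cells/well in phenol red free DMEM with 5% equine and 5% calf serum. Tebufenozide 100 nM induced expression; compounds titrated; aggregates quantified by cytometry.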
# Numbers without * were called inactive; ? = inconclusive; / = no result shown; [ ] = another dose, or the depositor's remark. In the library only some 8.8% were active in any assay of this set; here they are far more common. Unless noted, calls follow the shape of the dose curve; as a rule, active = well fitted inhibition curve with a large enough effect (not every such curve was filed as active); inconclusive = small, poorly fitted or top-dose-only effect, or another doubt; inactive = no such curve, though single readings can be large or run the other way. Potency is read from the fitted curve at half-maximal effect.
SMILES,HTT cytoprotect,LMNA splice mod,HPGD block,ALDH1A1 inh,HttQ103 aggreg
S=C(S)NCCCn1ccnc1,6%[10 µM],/,-10%,-4%[13.5 µM],/
CCOC(=O)c1c(N2C(=O)CC(Sc3ccccc3C(=O)O)C2=O)sc(C)c1C (configuration not stated),-7%[10 µM],/,/,/,0%[9.22 µM]
O=C(Nc1ccc(C(=O)N2CCCC2)cc1)c1ccccc1F,-37%[10 µM],-3%,3.2µM*,-8%,-5%
COc1ccccc1CC(=O)N1CCN(c2cccc(C(F)(F)F)c2)CC1,11%[10 µM],?,-7%,0%,13µM*
COc1ccc(-n2c(=S)[nH]c3cc(C(=O)NC4CCCCC4)ccc3c2=O)c(OC)c1,-88%,/,/,0.1µM*,-18%
O=C(COc1cccc(NC(=O)c2ccccc2)c1)c1ccccc1,4%[10 µM],11%[46 µM],/,8%,-12%[9.22 µM]
O=C(NC1CCCCC1)c1cnn2c(C(F)(F)F)cc(-c3ccco3)nc12,-65%,16%,?,?,-8%
Cn1nc(CC(=O)Nc2ccc(N3CCN(C(=O)OC(C)(C)C)CC3)cc2)c2ccccc2c1=O,32%[10 µM],?,-20%,2%,4µM*
Cn1cccc1C(=O)OCC(=O)c1cc2ccccc2o1,1%[10 µM],-2%,28µM*,?,3%
CC1CCCCN1S(=O)(=O)c1ccc(C(=O)Nc2sccc2C(N)=O)cc1 (configuration not stated),24%[10 µM],?,28µM*,14µM*,?
COc1ccc(C2N(C(=O)N3CCOCC3)CCN2S(=O)(=O)c2ccc(C)cc2)cc1 (configuration not stated),-10%,17%,-2%,-11%,-11%[9.22 µM]
CN(C)NC(=S)NC(=O)C12CC3CC(CC(C3)C1)C2,-10%,?,/,28µM*,14%
COc1cccc(/C=N/NC(=O)c2csc(-n3nc(C)cc3C(F)(F)F)n2)c1,2%[10 µM],-10%,-28%,4%,-15%
O=C(NCC(O)COc1ccc([N+](=O)[O-])cc1)Nc1ccccc1 (configuration not stated),-4%[10 µM],/,/,20µM*,3%[9.22 µM]
CC(C)C(=O)N[C@H]1CCCN1C(=O)/C=C\c1ccccc1,-14%[10 µM],/,/,-1%[13.5 µM],/
CCOc1ccc(NC(=O)N(C)CCc2c(C)nn(C)c2C)cc1,/,16%[46 µM],/,/,/
COc1ccc(CCNC(=O)CCC2COc3ccccc3O2)cc1OC (configuration not stated),-16%,4%,-10%,13µM*,-24%
CCOP(=O)(OCC)C(NC(=O)c1cccs1)C(F)(F)F (configuration not stated),-12%[10 µM],?,/,?,?
c1ccc(CCNc2ncnc3ccccc23)cc1,-122%,?,/,10%,1.8µM*
N[C@@H](Cc1cc(-c2ccc(Cl)cc2Cl)cc(CP(=O)(O)O)c1O)C(=O)O,8%,/,?,?,/
COc1ccc2[nH]cc(CCO)c2c1,-10%,/,/,-6%,/
CCN(C(=O)c1ccc2c(Cl)c3c(nc2c1)CCC3)c1cccc(C)c1,/,?,13µM*,?,-6%
CCc1ccc2[nH]c(=O)c(CN(Cc3ccccc3OC)Cc3nnnn3Cc3ccco3)cc2c1,-3%[10 µM],?,-15%,25µM*,?
CCOC(=O)c1c(N2C(=O)C3C4C=CC(O4)C3C2=O)sc2c1CCCC2 (configuration not stated),-17%,-11%,16µM*,2.2µM*,25%
Cc1ccc(N=Nc2c(N)[nH]n3c(=O)cc(-c4ccccc4)nc23)cc1,-36%,-17%,-22%,12%,?
SMILES,HTT cytoprotect,LMNA splice mod,HPGD block,ALDH1A1 inh,HttQ103 aggreg
O=c1c2ccccc2nnn1CSc1nnc2sc3ccccc3n12,1%[1.9 µM],12%,-25%,13µM*,8%
CN(C)c1ccc(/C=N/N2C(=S)SC(C)(C)C2N(O)C(=O)Nc2ccc([N+](=O)[O-])cc2)cc1 (configuration not stated),-25%,-12%,-12%,13µM*,-31%
CCOc1ccc(N2C(=O)CN=C2Nc2ccccc2Cl)cc1,5%,2%,-9%,9%,14%
C=CCSC1=NC(=O)/C(=C/c2cccs2)S1,27%[10 µM],?,32µM*,?,-5%
C/C(=N/NS(=O)(=O)c1ccc(C)cc1)P(=O)(O)O,3%[10 µM],/,-14%,9%[13.5 µM],/
CCn1c(C)nc2cc(C(=O)n3cc(C(=O)c4cc(F)ccc4O)cn3)ccc21,0%[10 µM],5%,?,1.4µM*,-15%
